In PubChem BioAssay (EPA / NIEHS):
Calls of active or inactive are those of the source. The calls were made as follows: active = hit-call score of the fitted dose curve at least 0.9, where 1 is the maximum; inactive = score below 0.9.

Test: ATG_DR4_LXR_CIS: Attagene CIS-FACTORIAL HepG2 Assay for human Liver X Receptor (LXR), DR4 submotif (AID 2282929)
Conditions: HepG2 Attagene DR4 cis-reporter, mRNA transcription; actives raise or lower the signal
Protocol: ATG_CIS is a cell-based, multiplexed-readout assay that uses HepG2, a human liver cell line, with measurements taken at 24 hours after chemical dosing in a 24-well plate.ATG_DR4_LXR_CIS is one of 52 assay component(s) measured or calculated from the ATG_CIS assay. It is designed to make measurements of mRNA induction, a form of inducible reporter, as detected with fluorescence intensity signals by Reverse transcription polymerase chain reaction (RT-PCR) and Capillary electrophoresis technology.Data from the assay component ATG_DR4_LXR_CIS was analyzed into 1 assay endpoint. This assay endpoint, ATG_DR4_LXR_CIS, was analyzed with bidirectional fitting relative to DMSO as the negative control and baseline of activity. Using a type of inducible reporter, measures of mRNA for gain or loss-of-signal activity can be used to understand the reporter gene at the transcription factor-level as they relate to the gene NR1H2 and NR1H3. Furthermore, this assay endpoint can be referred to as a primary readout, because this assay has produced multiple assay endpoints where this one serves a reporter gene function. To generalize the intended target to other relatable targets, this assay endpoint is annotated to the nuclear receptor intended target family, where the subfamily is non-steroidal.
Human liver HepG2 cells are transiently transfected with multiple reporter transcription units (MRTUs) in 6-well plates using FuGene 6 reagent (Roche; 3 ml FuGene/1 mg DNA). The MRTU constructs are regulated by a cis-regulating element (promoter). […] A major difference between the CIS and TRANS system is that in CIS activities of endogenous TFs are measured, whereas the TRANS assay evaluates changes in activities of exogenous, chimeric NR-Gal4 proteins. […] At the end of 24 hour incubation, total RNA was isolated using TriZol reagent (Invitrogen). The isolated RNA is then reverse-transcribed using oligo(dT) primer and Mo-MLV reverse transcriptase (Invitrogen) with DNAse I (Ambion) treatment for 30 min. The one-tenth of the produced cDNA was amplified by PCR using Taq DNA polymerase (Invitrogen) and two reporter sequence-specific primers. The PCR products were fluorescently labeled by primer extension with 6-arboxyfluorescein (6-FAM) 5'-labeled reporter sequence-specific primer (2 min at 95 C, 20 s at 68 C and 10 min at 72 C) and these products were digested with 5U of HpaI (New England Biolabs) for 2h at 37 C. The fragments were purified using Qiaquick PCR columns (Qiagen), analyzed on an ABI 3130xL genetic analyzer (Applied Biosystems) with peak positions identified by using a set of X-rhodamine (ROX)-labeled MapMarker1000 molecular weight standards (BioVentures). The raw capillary electrophoresis data was processed using Attagraph software (Attagene).

outcome, inactive:
O=C(O)CCCCC1CCSS1 (stereo not given)
CCN(CC)CCOC(=O)c1ccc(N)cc1
CCCCCCCCCCCCCOS(=O)(=O)O
O=[N+]([O-])c1cc(C(F)(F)F)ccc1Cl
O=C(O)c1ccc([N+](=O)[O-])cc1
O=C(O)CN(CCN(CC(=O)O)CC(=O)O)CCN(CC(=O)O)CC(=O)O
CC(C)C1CCC(O)CC1 (stereo not given)
O=S(=O)(O)c1cccc2c(S(=O)(=O)O)cccc12
CCC(=O)OCc1ccccc1
CC(C=O)Cc1ccc(C(C)C)cc1 (stereo not given)
O=S(=O)(O)c1ccc(O)c2ncccc12
COc1ccc(Cl)cc1C
CC(=O)O[C@H](CC(=O)[O-])C[N+](C)(C)C
C=C(C)C(=O)OCCOC(=O)CC(C)=O
CC1(CO)CN(c2ccccc2)NC1=O (stereo not given)
CC1=CCC2C(C1)C2(C)C (stereo not given)
Cc1cccc(C)c1C
CC(C)(N)CO
COc1ccc(OC)c(OC)c1
CC1CCC(C(C)(C)O)CC1 (stereo not given)
CC(C)CCCCCCCOC(=O)c1ccc(C(=O)OCCCCCCCC(C)C)c(C(=O)OCCCCCCCC(C)C)c1
CCCC[n+]1ccccc1
CC(=O)OCC=Cc1ccccc1
CCCc1c(OCCCOc2ccc(OCC(=O)O)cc2)ccc(C(C)=O)c1O
CN(C)CCCN
NCCOCCO
CC(CC(C)(C)C)CC(C)(C)CC(C)(C)C (stereo not given)
COc1nc(C)nc(N)n1
CC(=O)[O][Al][O]C(C)=O
C[C@]12CC[C@H]3[C@@H](CCC4=CC(=O)CC[C@@]43C)[C@@H]1CC[C@@H]2C(=O)CO
c1ccc(CCCc2ccccn2)cc1
CSc1nc(NC2CC2)nc(NC(C)(C)C)n1
CC(=O)c1c(C)cc(C(C)(C)C)cc1C
CCCCCC(CO)CCC (stereo not given)
CC(=O)OCCC(C)CC(C)(C)C (stereo not given)
O=c1[nH]nnc2ccccc12

AC50, active:
CCCCC/C=C/C=C/C=O 167 µM
C=CC(=O)OCC(O)COc1ccccc1 (stereo not given) 32 µM
c1cc(C(c2ccc(OCC3CO3)cc2)c2ccc(OCC3CO3)cc2)ccc1OCC1CO1 (stereo not given) 53.2 µM
CCN(CC)c1ccc2c(-c3ccccc3C(=O)O)c3ccc(=[N+](CC)CC)cc-3oc2c1 130 µM
